Assay in all cases: DAPPL (digital affinity profiling via proximity ligation, sequencing); 10 mM Tris-HCl pH 7.5, 50 mM NaCl, 1 mM DTT, 4% glycerol, room temperature, 30 min; GST-TFs on glutathione beads, 16-mer random dsDNA library, 0.1% formaldehyde crosslink after washing; high values mean tight binding
One test concerns the target T1, FEV (Homo sapiens, UniProt Q99581 1-238).
T1 sequence: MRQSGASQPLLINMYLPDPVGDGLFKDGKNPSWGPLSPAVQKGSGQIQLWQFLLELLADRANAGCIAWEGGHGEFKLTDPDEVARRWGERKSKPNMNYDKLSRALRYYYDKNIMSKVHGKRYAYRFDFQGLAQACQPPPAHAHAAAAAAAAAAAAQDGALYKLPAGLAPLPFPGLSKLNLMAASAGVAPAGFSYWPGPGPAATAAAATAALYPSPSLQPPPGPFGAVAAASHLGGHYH
To be noted: protein: recombinant; tags: N-terminal GST; dsDNA, one strand shown. The gist of the method:
(§1)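 Human transcription factors fused to GST were expressed in yeast, captured on glutathione beads, given DNA barcodes and pooled with a GST-only negative control. Pools were incubated with 200 nmole of a 16-mer random double-stranded DNA library in Tris/NaCl/DTT/glycerol buffer at room temperature for 30 min. They were then washed, crosslinked with 0.1% formaldehyde, proximity-ligated (BsaI/T4 ligase, 1 h, 37 °C), PCR-amplified and sequenced on an Illumina NextSeq500. Binding signal is each 6-mer's read frequency for a factor divided by its frequency for the GST control.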

The next test addresses ETV5 (Homo sapiens, UniProt P41161 1-510). To be noted: protein: recombinant; tags: N-terminal GST; dsDNA, one strand shown. The gist of the method: as §1
A further test has as its target HSF1 (Homo sapiens, UniProt Q00613 1-529). To be noted: protein: recombinant; tags: N-terminal GST; chain copies: 3; dsDNA, one strand shown. The gist of the method: as §1
Another test concerns the target T2, SPIC (Homo sapiens, UniProt Q8N5J4 1-248).
T2 sequence: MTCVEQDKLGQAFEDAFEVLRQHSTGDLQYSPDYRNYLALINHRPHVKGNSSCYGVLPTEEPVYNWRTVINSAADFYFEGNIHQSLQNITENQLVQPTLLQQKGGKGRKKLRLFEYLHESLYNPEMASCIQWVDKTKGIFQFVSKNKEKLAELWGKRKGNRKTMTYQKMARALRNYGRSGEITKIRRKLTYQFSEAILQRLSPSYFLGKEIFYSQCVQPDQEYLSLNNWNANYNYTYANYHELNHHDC
To be noted: protein: recombinant; tags: N-terminal GST; dsDNA, one strand shown. The gist of the method:
as §1

A further test concerns the target ELF4 (Homo sapiens, UniProt Q99607 1-663). To be noted: protein: recombinant; tags: N-terminal GST; dsDNA, one strand shown. Summed up:
as §1

In a further test the target is T3, ELK4 (Homo sapiens, UniProt P28324-2 1-405).
T3 sequence: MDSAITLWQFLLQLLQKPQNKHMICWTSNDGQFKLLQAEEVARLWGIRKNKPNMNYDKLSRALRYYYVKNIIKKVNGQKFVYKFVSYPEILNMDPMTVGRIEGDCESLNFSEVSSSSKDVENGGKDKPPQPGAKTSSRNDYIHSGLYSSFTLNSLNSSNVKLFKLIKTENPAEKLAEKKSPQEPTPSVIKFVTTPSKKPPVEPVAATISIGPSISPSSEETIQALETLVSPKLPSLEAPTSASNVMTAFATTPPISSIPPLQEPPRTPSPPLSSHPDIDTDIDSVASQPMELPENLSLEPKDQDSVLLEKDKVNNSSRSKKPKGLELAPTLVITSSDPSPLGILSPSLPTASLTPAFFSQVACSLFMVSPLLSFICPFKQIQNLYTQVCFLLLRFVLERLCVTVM
To be noted: protein: recombinant; tags: N-terminal GST; dsDNA, one strand shown. The gist of the method:
as §1

A further test addresses T4, ETV2 (Homo sapiens, UniProt O00321 1-342).
T4 sequence: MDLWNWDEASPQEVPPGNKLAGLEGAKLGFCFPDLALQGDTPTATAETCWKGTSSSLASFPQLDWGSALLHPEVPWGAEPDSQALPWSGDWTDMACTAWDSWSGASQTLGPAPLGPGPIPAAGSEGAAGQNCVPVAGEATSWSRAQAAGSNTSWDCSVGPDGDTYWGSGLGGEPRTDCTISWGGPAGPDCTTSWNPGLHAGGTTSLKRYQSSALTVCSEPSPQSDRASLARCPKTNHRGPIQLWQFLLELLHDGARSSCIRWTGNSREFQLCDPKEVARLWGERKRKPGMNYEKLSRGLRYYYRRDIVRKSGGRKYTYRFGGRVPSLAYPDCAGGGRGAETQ
To be noted: protein: recombinant; tags: N-terminal GST; dsDNA, one strand shown. The gist of the method: as §1

Another test addresses T5, ELF3 (Homo sapiens, UniProt P78545 1-371).
T5 sequence: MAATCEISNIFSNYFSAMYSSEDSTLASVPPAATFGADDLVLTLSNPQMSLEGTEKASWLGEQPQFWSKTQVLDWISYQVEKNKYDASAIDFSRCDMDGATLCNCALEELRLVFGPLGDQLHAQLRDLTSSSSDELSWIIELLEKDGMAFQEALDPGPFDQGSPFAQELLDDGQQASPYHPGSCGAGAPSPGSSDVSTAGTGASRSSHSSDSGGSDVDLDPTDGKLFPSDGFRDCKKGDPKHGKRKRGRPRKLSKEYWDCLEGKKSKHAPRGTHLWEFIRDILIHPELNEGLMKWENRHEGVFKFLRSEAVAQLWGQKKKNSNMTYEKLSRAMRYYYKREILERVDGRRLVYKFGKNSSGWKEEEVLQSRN
To be noted: protein: recombinant; tags: N-terminal GST; dsDNA, one strand shown. The gist of the method:
as §1

Another test concerns the target CRX (Homo sapiens, UniProt O43186 1-299). To be noted: protein: recombinant; tags: N-terminal GST; dsDNA, one strand shown. Summed up: as §1
For a further test, the target named is ETV1 (Homo sapiens, UniProt P50549 1-477). To be noted: protein: recombinant; tags: N-terminal GST; dsDNA, one strand shown. The gist of the method: as §1
The target in the next test is T6, ERF (Homo sapiens, UniProt P50548 1-548).
T6 sequence: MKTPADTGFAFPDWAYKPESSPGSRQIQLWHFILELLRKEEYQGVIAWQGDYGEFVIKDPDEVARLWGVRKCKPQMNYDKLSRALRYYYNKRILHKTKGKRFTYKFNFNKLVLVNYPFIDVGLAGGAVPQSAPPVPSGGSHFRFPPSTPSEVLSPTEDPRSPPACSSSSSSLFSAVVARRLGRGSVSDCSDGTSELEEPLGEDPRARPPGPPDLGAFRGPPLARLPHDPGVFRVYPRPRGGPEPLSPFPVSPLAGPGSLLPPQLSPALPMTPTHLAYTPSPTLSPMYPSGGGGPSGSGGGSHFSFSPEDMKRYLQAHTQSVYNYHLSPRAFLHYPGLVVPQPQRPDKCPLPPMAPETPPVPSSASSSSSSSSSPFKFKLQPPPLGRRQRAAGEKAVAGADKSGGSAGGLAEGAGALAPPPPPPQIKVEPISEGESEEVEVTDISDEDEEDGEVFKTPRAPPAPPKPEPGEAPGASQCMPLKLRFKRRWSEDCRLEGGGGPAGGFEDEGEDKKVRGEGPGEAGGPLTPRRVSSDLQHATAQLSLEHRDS
To be noted: protein: recombinant; tags: N-terminal GST; dsDNA, one strand shown. The gist of the method:
as §1

Another test has as its target T7, ETV3L (Homo sapiens, UniProt Q6ZN32 1-361).
T7 sequence: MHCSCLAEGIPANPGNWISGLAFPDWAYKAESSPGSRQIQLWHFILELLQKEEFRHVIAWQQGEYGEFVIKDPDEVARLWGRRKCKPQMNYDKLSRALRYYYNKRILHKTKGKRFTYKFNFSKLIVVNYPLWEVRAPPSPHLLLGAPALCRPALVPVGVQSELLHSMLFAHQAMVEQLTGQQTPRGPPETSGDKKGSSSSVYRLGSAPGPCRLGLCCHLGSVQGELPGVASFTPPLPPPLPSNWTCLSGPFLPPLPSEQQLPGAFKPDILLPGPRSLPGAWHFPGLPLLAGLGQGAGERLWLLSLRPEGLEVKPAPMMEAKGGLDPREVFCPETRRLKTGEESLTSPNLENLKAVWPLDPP
To be noted: protein: recombinant; tags: N-terminal GST; dsDNA, one strand shown. Summed up: as §1

A further test deals with T8, ETS2 (Homo sapiens, UniProt P15036 1-469).
T8 sequence: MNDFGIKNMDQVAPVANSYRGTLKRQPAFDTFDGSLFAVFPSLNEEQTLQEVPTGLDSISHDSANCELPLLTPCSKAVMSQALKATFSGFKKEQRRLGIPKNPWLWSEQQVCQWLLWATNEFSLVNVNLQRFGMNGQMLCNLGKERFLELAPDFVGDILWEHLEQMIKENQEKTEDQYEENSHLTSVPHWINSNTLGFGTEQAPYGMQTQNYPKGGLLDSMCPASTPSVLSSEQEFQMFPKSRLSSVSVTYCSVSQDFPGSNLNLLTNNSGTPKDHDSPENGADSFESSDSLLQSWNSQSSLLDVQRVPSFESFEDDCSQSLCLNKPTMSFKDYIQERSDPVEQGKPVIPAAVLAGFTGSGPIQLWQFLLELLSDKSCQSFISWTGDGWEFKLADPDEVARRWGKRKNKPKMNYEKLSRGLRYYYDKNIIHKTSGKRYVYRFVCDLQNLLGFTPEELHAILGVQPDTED
To be noted: protein: recombinant; tags: N-terminal GST; dsDNA, one strand shown. Summed up:
as §1

A further test addresses T9, SPDEF (Homo sapiens, UniProt O95238 1-335).
T9 sequence: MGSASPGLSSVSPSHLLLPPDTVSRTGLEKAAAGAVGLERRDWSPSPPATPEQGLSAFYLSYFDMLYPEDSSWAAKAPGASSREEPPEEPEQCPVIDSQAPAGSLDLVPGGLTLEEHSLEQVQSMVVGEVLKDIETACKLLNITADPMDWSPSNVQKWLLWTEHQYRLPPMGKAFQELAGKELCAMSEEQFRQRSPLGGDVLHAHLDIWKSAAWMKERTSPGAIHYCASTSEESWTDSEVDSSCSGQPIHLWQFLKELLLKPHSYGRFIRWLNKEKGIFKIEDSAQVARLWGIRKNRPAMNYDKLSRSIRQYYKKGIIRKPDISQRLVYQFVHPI
To be noted: protein: recombinant; tags: N-terminal GST; dsDNA, one strand shown. The gist of the method: as §1

In the next test the target is T10, ETV7 (Homo sapiens, UniProt Q9Y603 1-341).
T10 sequence: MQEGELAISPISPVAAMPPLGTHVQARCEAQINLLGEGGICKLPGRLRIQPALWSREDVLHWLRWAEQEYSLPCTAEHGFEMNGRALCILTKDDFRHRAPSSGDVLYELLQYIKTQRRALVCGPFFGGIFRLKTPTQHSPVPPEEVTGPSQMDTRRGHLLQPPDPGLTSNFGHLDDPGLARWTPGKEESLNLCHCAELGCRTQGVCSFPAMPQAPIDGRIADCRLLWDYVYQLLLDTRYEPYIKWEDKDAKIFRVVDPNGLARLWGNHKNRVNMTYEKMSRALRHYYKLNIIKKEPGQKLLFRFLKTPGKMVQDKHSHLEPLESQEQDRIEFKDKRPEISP
To be noted: protein: recombinant; tags: N-terminal GST; dsDNA, one strand shown. The gist of the method:
as §1

In the next test the target is T11, ELF5 (Homo sapiens, UniProt Q9UKW6-2 1-255).
T11 sequence: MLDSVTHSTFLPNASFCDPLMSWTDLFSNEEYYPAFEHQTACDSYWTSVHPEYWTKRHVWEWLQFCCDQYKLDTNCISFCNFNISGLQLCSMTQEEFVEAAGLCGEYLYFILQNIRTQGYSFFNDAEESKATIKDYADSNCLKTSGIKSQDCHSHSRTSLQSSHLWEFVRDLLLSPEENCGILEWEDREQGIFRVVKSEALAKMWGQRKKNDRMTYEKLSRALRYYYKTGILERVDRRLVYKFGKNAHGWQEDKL
To be noted: protein: recombinant; tags: N-terminal GST; dsDNA, one strand shown. The gist of the method:
as §1

For a further test, the target named is T12, ETV3 (Homo sapiens, UniProt P41162-2 1-143).
T12 sequence: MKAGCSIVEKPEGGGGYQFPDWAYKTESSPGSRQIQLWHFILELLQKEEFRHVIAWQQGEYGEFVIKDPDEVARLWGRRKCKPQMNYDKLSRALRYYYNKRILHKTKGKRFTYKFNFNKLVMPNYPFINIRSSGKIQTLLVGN
To be noted: protein: recombinant; tags: N-terminal GST; dsDNA, one strand shown. Summed up:
as §1

The target of another test is ETV6 (Homo sapiens, UniProt P41212 1-452). To be noted: protein: recombinant; tags: N-terminal GST; dsDNA, one strand shown. Summed up:
as §1

Drawing on article PMC7862700, “An all-to-all approach to the identification of sequence-specific readers for epigenetic DNA modifications on cytosine”, this text covers binding signal for one sequence.

Sequence of ETV1 (P50549 whole entry): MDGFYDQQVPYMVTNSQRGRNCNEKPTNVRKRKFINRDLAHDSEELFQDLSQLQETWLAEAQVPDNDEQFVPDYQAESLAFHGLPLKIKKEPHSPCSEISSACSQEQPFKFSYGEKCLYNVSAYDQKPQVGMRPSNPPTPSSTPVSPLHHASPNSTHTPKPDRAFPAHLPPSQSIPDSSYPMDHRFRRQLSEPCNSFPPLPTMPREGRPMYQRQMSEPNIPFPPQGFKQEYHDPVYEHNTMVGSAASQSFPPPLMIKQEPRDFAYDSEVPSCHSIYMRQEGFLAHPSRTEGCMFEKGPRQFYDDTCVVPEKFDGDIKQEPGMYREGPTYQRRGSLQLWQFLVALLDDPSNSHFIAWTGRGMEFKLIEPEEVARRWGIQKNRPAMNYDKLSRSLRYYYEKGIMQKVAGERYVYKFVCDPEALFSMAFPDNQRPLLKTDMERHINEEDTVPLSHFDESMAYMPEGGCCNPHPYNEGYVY
Sequence of ETV6 (P41212 whole entry): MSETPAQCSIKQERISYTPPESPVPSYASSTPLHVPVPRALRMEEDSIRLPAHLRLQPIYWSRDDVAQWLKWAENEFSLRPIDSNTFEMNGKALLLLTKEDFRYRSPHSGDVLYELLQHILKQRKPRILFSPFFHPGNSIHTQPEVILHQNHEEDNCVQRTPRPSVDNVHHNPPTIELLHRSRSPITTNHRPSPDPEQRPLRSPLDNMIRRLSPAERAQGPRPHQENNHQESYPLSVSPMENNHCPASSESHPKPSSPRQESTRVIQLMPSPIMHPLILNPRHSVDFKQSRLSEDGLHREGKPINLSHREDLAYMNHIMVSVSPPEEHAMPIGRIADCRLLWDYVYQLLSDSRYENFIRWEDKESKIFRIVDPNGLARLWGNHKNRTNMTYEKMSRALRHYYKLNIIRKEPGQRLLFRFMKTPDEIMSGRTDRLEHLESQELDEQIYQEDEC
Sequence of ETV5 (P41161 whole entry): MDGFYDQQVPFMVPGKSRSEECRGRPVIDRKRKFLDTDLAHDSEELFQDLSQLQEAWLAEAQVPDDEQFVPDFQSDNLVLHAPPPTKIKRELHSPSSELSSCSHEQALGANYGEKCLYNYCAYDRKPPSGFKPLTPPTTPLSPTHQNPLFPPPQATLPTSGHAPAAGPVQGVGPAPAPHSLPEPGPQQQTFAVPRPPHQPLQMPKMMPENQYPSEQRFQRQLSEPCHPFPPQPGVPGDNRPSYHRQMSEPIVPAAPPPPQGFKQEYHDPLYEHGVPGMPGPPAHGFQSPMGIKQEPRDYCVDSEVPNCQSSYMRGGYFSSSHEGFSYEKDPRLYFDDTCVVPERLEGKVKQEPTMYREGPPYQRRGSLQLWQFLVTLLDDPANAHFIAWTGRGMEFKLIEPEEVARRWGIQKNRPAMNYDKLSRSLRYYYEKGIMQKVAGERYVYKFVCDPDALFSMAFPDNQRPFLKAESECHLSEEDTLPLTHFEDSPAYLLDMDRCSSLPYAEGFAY
Sequence of ELF4 (Q99607 whole entry): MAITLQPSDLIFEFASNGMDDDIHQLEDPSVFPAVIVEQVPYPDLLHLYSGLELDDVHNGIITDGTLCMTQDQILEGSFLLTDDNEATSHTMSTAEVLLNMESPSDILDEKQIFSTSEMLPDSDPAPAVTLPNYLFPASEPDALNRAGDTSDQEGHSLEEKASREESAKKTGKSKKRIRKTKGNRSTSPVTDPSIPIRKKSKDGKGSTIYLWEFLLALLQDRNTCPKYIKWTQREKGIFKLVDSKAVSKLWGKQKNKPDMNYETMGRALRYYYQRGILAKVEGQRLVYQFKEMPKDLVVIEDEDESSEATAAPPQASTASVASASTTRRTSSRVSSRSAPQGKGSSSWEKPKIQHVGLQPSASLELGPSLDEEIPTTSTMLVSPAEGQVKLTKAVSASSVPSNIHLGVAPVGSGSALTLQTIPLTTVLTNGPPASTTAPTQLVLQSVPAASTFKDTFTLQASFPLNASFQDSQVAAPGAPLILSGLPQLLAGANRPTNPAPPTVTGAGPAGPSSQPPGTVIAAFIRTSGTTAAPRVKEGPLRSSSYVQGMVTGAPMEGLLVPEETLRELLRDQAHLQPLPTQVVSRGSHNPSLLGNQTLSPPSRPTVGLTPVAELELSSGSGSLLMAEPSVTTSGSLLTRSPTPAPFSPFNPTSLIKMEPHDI
Sequence of CRX (O43186 whole entry): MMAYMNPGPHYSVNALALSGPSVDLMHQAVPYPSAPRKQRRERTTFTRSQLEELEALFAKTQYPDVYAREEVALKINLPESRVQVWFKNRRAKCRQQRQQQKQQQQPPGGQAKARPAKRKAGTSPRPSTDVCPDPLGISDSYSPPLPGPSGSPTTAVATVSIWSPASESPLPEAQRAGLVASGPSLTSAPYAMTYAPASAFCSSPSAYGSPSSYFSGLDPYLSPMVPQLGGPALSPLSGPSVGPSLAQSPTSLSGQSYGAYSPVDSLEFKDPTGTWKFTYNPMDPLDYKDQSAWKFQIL
Sequence of HSF1 (Q00613 whole entry): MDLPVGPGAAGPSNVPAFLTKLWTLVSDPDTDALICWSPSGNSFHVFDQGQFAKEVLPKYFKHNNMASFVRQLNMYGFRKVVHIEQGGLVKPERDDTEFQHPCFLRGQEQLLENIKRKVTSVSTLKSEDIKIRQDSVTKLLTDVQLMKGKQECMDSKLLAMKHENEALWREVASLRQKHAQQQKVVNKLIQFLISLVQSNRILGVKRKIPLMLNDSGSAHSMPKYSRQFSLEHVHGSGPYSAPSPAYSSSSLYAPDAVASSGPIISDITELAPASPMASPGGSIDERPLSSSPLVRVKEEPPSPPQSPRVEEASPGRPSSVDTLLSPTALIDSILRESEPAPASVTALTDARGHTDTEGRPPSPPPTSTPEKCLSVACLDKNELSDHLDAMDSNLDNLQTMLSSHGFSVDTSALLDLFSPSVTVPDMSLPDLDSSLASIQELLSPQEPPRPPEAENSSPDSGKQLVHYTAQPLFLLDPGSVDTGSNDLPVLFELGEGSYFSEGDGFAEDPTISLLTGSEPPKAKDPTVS

As for TGATCT, the binding signal with FEV is 1.12 fold enrichment (6-mer frequency, TF over GST control); in the test with ETV5, 1.21 fold enrichment (6-mer frequency, TF over GST control); with HSF1, 1.66 fold enrichment (6-mer frequency, TF over GST control); in the test with SPIC, 1.19 fold enrichment (6-mer frequency, TF over GST control); in the test with ELF4, 1.16 fold enrichment (6-mer frequency, TF over GST control); with ELK4, 1.37 fold enrichment (6-mer frequency, TF over GST control). Also, the binding signal in the test with ETV2 was 1.21 fold enrichment (6-mer frequency, TF over GST control); in the test with ELF3, 1.25 fold enrichment (6-mer frequency, TF over GST control); with CRX, 1.86 fold enrichment (6-mer frequency, TF over GST control); in the test with ETV1, 1.2 fold enrichment (6-mer frequency, TF over GST control); with ERF, 1.35 fold enrichment (6-mer frequency, TF over GST control); with ETV3L it was 1.1 fold enrichment (6-mer frequency, TF over GST control). In addition, the binding signal is 1.31 fold enrichment (6-mer frequency, TF over GST control) with ETS2; 1.23 fold enrichment (6-mer frequency, TF over GST control) with SPDEF; 1.11 fold enrichment (6-mer frequency, TF over GST control) with ETV7; 1.22 fold enrichment (6-mer frequency, TF over GST control) with ELF5; 1.25 fold enrichment (6-mer frequency, TF over GST control) in the test with ETV3; 1.06 fold enrichment (6-mer frequency, TF over GST control) with ETV6.
